Results on six molecules are retold here after PubChem BioAssay (NCATS).

Holding throughout (test): qHTS profiling for inhibitors of Plasmodium falciparum proliferation (AID 504749); also: nearly all actives have a fitted effect of over 60% in size
What all share (conditions): P. falciparum in erythrocytes, SYBR Green DNA, 72 h; series mostly up to 28.7 µM
In general terms: qHTS replaces the single test concentration by a dilution series.

Experiment [1] deals with CP335. In a few lines:
(§1)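 P. falciparum-infected erythrocytes (0.3% parasitemia, 2.5% hematocrit final) were exposed to compounds for 72 h at 37 C in 5% CO2, then lysed with SYBR Green buffer overnight at room temperature; parasite DNA fluorescence was normalized to artemisinin and DMSO controls.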

Experiment [2] has as its system DFO2036. A digest of the protocol:
as §1

The test system of experiment [3] is DIV14. In a few lines: as §1
Experiment [4] deals with DIV17. A digest of the protocol:
as §1

Experiment [5] concerns DIV30. In a few lines:
as §1

The subject of experiment [6] is Dd2. A digest of the protocol: as §1
Experiment [7] relates to ECU. In a few lines: as §1
Experiment [8] concerns FAB9. A digest of the protocol: as §1
The subject of experiment [9] is GB4. A digest of the protocol:
as §1

The test system of experiment [10] is HB3. A digest of the protocol: as §1

Results filed as inconclusive are left out. The source made the active and inactive calls. Calls follow the shape of the dose curve; as a rule, active = well fitted inhibition curve with a large enough effect; inconclusive = small, poorly fitted or top-dose-only effect; inactive = flat fitted curve, though single readings scatter.
Potency is read from the fitted curve at half-maximal effect.

For `CC(O)C(O)[C@H]1CNc2nc(N)[nH]c(=O)c2N1` (stereo partly specified), the Potency entry in experiment [1], in experiment [2], in [3], in experiment [4], in experiment [6] and in [7] was “inactive” each time. The Potency result in experiment [9] and in [10] was “inactive” in each case. The outcome in [5] and in [8] was inactive.
For the molecule `CCCCCCCCCCCCCCCCCCOC[C@H](COP(=O)([O-])OCC[N+](C)(C)C)OC`, the Potency entry in experiment [1], in experiment [2], in [3], in experiment [4], in experiment [6] and in [7] was “inactive” each time. Besides, the Potency result in experiment [9] and in experiment [10] was “inactive” throughout. The outcome in experiment [5] and in experiment [8] was inactive.
Take `CC(C)NC[C@H](O)COc1ccc(CC(N)=O)cc1`: the Potency entry in experiment [1], in [2], in [3], in experiment [4], in experiment [6] and in [7] was “inactive” each time. Also, the Potency entry in [9] and in experiment [10] was “inactive” in each case. The call in experiment [5] and in [8] was inactive.
`CN1C2CCC1CC(OC(c1ccccc1)c1ccccc1)C2` (stereo unspecified): the Potency is 4.78 µM (active) in [3] and 3.01 µM (active) in experiment [4]. Also, in experiment [8], the call was inactive. Also, the Potency entry in experiment [10] is “inactive”.
With `CCCCCCCCCCCCCCC[C@H](O)[C@H](N)CO`, the Potency entry in experiment [1], in [2], in experiment [3], in [4], in experiment [7] and in [9] was “inactive” in each case. Besides, in [10], the Potency entry was “inactive”. The molecule was classed as inactive in experiment [5] and in experiment [8].
For the molecule `c1ccc(C2CN3CCSC3=N2)cc1` (stereo unspecified), the Potency in experiment [1] was 5.36 µM (active); in experiment [2], 6.31 µM (active); in experiment [3], 2.69 µM (active); in experiment [4], 3.01 µM (active); in [6] it was 3.98 µM (active); in [7] it was 8.91 µM (active). For the same molecule, the Potency is 8.49 µM (active) in experiment [9] and 3.16 µM (active) in [10].
